Reference: PubChem BioAssay AID2061166 (Soto Lab, Mitchell Center for Alzheimers Disease and …, 2025)
Where “and” joins values, the source holds several entries; their conditions need not be identical. Identical values can stand only once. Values without a mark were called inactive. Calls of active or inactive are those of the source.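 The calls were made as follows: active = mean tau seeding fluorescence area under 1% of vehicle, meaning inhibition above a set limit; inactive = the rest.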

biological target: Microtubule-associated protein tau (Homo sapiens) (UniProt P10636); experiment: inhibitors of seeded tau aggregation, primary screen, biochemical, seed amplification, ThT fluorescence (AID 2061166); details: Recombinant tau seeded by AD brain, ThT fluorescence AUC; at 100 µM; active compounds read high
Sequence (P10636 whole entry, looked up): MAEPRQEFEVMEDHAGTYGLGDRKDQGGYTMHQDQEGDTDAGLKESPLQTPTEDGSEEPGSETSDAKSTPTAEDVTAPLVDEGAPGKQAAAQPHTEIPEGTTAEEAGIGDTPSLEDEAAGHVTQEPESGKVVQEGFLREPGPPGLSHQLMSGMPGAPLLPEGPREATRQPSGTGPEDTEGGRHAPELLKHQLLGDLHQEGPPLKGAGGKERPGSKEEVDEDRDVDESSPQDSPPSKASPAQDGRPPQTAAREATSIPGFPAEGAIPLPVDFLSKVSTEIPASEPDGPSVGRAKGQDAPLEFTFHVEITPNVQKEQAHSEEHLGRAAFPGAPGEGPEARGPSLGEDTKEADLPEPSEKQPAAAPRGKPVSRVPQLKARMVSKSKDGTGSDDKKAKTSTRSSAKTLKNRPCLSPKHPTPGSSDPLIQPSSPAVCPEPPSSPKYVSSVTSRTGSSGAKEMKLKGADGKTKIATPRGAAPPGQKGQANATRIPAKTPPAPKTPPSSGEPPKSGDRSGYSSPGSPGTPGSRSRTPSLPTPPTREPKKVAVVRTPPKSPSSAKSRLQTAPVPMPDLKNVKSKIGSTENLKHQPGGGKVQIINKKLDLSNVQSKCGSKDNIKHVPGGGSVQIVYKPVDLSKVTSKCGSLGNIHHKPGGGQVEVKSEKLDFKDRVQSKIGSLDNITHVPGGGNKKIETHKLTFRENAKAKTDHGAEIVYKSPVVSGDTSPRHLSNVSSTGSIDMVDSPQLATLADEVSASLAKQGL

Question: How did the inhibition turn out when `CCCNC1CCc2nc(N)sc2C1` (configuration not stated) was run?
Answer: 13.7% and -33.7%

Question: With `Nc1nc2[nH]cc(CCc3ccc(C(=O)NC(CCC(=O)O)C(=O)O)cc3)c2c(=O)[nH]1` (configuration not stated) as the compound, how does the inhibition read?
Answer: 15.2%

Question: With `CCN(C(=O)c1c(O)c2c(Cl)cccc2n(C)c1=O)c1ccccc1` as the compound, how does the inhibition read?
Answer: 20%

Question: How did the inhibition turn out when `O=C(OC1CC2CCC(C1)[N+]21CCCC1)C(O)(c1ccccc1)c1ccccc1` (configuration not stated) was run?
Answer: 16.5%

Question: With `COC1C(=O)C2(C)C(OC)CC3OCC3(OC(C)=O)C2C(OC(=O)c2ccccc2)C2(O)CC(OC(=O)C(O)C(NC(=O)OC(C)(C)C)c3ccccc3)C(C)=C1C2(C)C` (configuration not stated) as the compound, how does the inhibition read?
Answer: 10.4%

Question: `NC(=O)NO` was tested. Which inhibition did it give?
Answer: -49.7%

Question: For `OC(c1cc(C(F)(F)F)nc2c(C(F)(F)F)cccc12)C1CCCCN1` (configuration not stated), which inhibition is on record?
Answer: 66.4%

Question: Which inhibition does the source give for `Cc1cc(=O)n(-c2ccccc2)n1C` here?
Answer: 8.96%

Question: For `CCc1cc(C(N)=S)ccn1`, which inhibition is on record?
Answer: 40.9%

Question: With `Cc1c(C(=O)NN2CCCCC2)nn(-c2ccc(Cl)cc2Cl)c1-c1ccc(Cl)cc1` as the compound, how does the inhibition read?
Answer: 50.7%

Question: For `Nc1cccc2c1C(=O)N(C1CCC(=O)NC1=O)C2=O` (configuration not stated), which inhibition is on record?
Answer: 16.4%

Question: How did the inhibition turn out when `CN(C)CC(c1ccc(O)cc1)C1(O)CCCCC1` (configuration not stated) was run?
Answer: 15.1%

Question: `CN(C)c1ccc2nc3ccc(=[N+](C)C)cc-3sc2c1` was tested. Which inhibition did it give?
Answer: 100% (active)

Question: With `CS(=O)(=O)c1ccc(C(=O)Nc2ccc(Cl)c(-c3ccccn3)c2)c(Cl)c1` as the compound, how does the inhibition read?
Answer: 44%

Question: How did the inhibition turn out when `CN(CCOc1ccc(CC2SC(=O)NC2=O)cc1)c1ccccn1` (configuration not stated) was run?
Answer: -61%

Question: With `Cc1ncc(CO)c(CO)c1O` (tested in a mixture with another compound) as the compound, how does the inhibition read?
Answer: 21.6%

Question: Which inhibition does the source give for `COc1cc2nc(N(C)CCCNC(=O)C3CCCO3)nc(N)c2cc1OC` (configuration not stated) here?
Answer: 17.4%

Question: How did the inhibition turn out when `CC(=O)OCC(=O)C1(O)C(C)CC2C3CCC4=CC(=O)C=CC4(C)C3(F)C(O)CC21C` (configuration not stated) was run?
Answer: 46.2%

Question: How did the inhibition turn out when `CC(=O)Oc1cc(C(F)(F)F)ccc1C(=O)O` was run?
Answer: 27%

Question: For `CC12CC3(O)OC(O1)C1(COC(=O)c4ccccc4)C3CC21OC1OC(CO)C(O)C(O)C1O` (configuration not stated), which inhibition is on record?
Answer: -50%

Question: Which inhibition does the source give for `CC(OC1OCCN(Cc2n[nH]c(=O)[nH]2)C1c1ccc(F)cc1)c1cc(C(F)(F)F)cc(C(F)(F)F)c1` (configuration not stated) here?
Answer: 60.4%

Question: How did the inhibition turn out when `CC(C)COc1ccc(CNC(=O)N(Cc2ccc(F)cc2)C2CCN(C)CC2)cc1` was run?
Answer: -91.6%

Question: For `CC(=O)c1c(O)c(C)c(O)c2c1OC1=CC(=O)C(C(C)=O)C(=O)C12C` (configuration not stated), which inhibition is on record?
Answer: 21.4%

Question: Which inhibition does the source give for `NS(=O)(=O)Cc1noc2ccccc12` here?
Answer: 18.2%

Question: `CC1(C)CCC2(C(=O)O)CCC3(C)C(=CCC4C5(C)CCC(O)C(C)(CO)C5CCC43C)C2C1` (configuration not stated) was tested. Which inhibition did it give?
Answer: 65%

Question: With `CCN(CC)CCCC(C)Nc1c2ccc(Cl)cc2nc2ccc(OC)cc12` (configuration not stated) as the compound, how does the inhibition read?
Answer: 72.2%

Question: With `CC1(C)SC2C(NC(=O)C(N)c3ccc(O)cc3)C(=O)N2C1C(=O)O` (configuration not stated) as the compound, how does the inhibition read?
Answer: -6.81%

Question: With `COc1ccc2[nH]cc(CCNC(C)=O)c2c1` as the compound, how does the inhibition read?
Answer: -15.9%

Question: `NC(=O)OCC(COC(N)=O)c1ccccc1` was tested. Which inhibition did it give?
Answer: -8.84%

Question: With `O=c1c(O)c(-c2cc(O)c(O)c(O)c2)oc2cc(O)cc(O)c12` as the compound, how does the inhibition read?
Answer: 95.3%

Question: `COc1cc(C=CC(=O)CC(=O)C=Cc2ccc(O)c(OC)c2)ccc1O` was tested. Which inhibition did it give?
Answer: 86.4%

Question: `CC(=O)Oc1ccccc1C(=O)O` was tested. Which inhibition did it give?
Answer: 2.58%
